Assay results published in PubChem BioAssay (Tox21).
Values joined by “and” are separate entries in the source; they are usually repeats but may differ in a detail not shown here. Equal values may be shown once. Results filed as inconclusive are left out. Active and inactive are the calls of the source. Unless noted, calls follow the shape of the full dose curve.

Experiment: qHTS assay to identify small molecule agonists of the estrogen related receptor (ERR) signaling pathway from Tox21 library (AID 1224849); also: nearly all actives have a fitted effect of over 15% in size
Settings: ERR reporter cell line, ONE-Glo luciferase, 18 h; at 42.5 µM (top of the series)
Summary of the method: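 Cells carrying the ERR reporter were plated and allowed to settle for 6 h, exposed to library compounds for 18 h at 37 C, then lysed with ONE-Glo and luminescence measured.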
% is scaled to controls: 0 for no effect and ±100 for the full control effect.

SMILES	activity change, positive = activation
CCCCC(CC)COC(=O)C(C#N)=C(c1ccccc1)c1ccccc1 (centres undefined)	-38.1% (inactive)
C[C@H]1C[C@@H]2[C@H]([C@@H](O)C[C@@]3(C)[C@H]2CC[C@]3(O)C(=O)CO)[C@@]2(C)C=CC(=O)C=C12	-3.14% (inactive)
N[C@@H](Cc1cc(I)c(Oc2cc(I)c(O)c(I)c2)c(I)c1)C(=O)O	-1.09% (inactive) and 0.396% (inactive)
CC[C@H](C)C(=O)O[C@H]1C[C@@H](C)C=C2C=C[C@H](C)[C@H](CC[C@@H]3C[C@@H](O)CC(=O)O3)[C@H]21	14.3% (active)
O=C(O)CCCC[C@@H]1SC[C@@H]2NC(=O)N[C@@H]21	7.51% (inactive)

Same assay, conditions: ERR reporter cell line, ONE-Glo luciferase, 18 h; at 92.4 µM (top of the series)

SMILES	activity change, positive = activation
CCCCC(CC)COC(=O)C(C#N)=C(c1ccccc1)c1ccccc1 (centres undefined)	-32.9% (inactive)
OCCOCCOCCO	-2.92% (inactive) and 6.58% (inactive)
CC(C)CC(=O)CC(C)C	0.354% (inactive) and 0.455% (inactive)
Nc1cc([N+](=O)[O-])ccc1O	-4.29% (inactive) and 0.807% (inactive)
Cc1cccc(O)c1	8.59% (inactive) and 2.31% (inactive)
CCC(O)OC(O)CC (centres undefined)	4% (inactive) and 3.85% (inactive)
CCCCCCCCCCCCCCCO	-0.174% (inactive)
O=C(CC(C(=O)OC1CCCCC1)S(=O)(=O)O)OC1CCCCC1 (centres undefined)	3.03% (inactive) and -2.61% (inactive)
C[C@H]1C[C@@H]2[C@H]([C@@H](O)C[C@@]3(C)[C@H]2CC[C@]3(O)C(=O)CO)[C@@]2(C)C=CC(=O)C=C12	-13.3% (inactive)
O=C(Oc1ccccc1)c1ccccc1	4.89% (inactive) and 5.21% (inactive)
CCc1cccc(C)c1N	-1.49% (inactive)
ON=C1CCCCC1	-1.41% (inactive) and -1.15% (inactive)
Fc1ccc(Br)cc1	-0.613% (inactive) and 3.34% (inactive)
CCCCCCCCCCCCc1ccccc1	9.43% (inactive) and 1.83% (inactive)
CC(C)(N)CO	3.88% (inactive) and 1.99% (inactive)
OCC(CO)(CBr)CBr	2.42% (inactive) and 0.192% (inactive)
CC(=O)CC(=O)Nc1ccccc1C	1.06% (inactive) and 1.9% (inactive)
CCC(O)OCCCOC (centres undefined)	1.37% (inactive) and 8.84% (inactive)

SMILES	activity change, positive = activation
O=c1[nH]nnc2ccccc12	5.04% (inactive) and -0.708% (inactive)
OC[C@H]1O[C@@](CO)(O[C@H]2O[C@H](CO)[C@@H](O)[C@H](O)[C@H]2O)[C@@H](O)[C@@H]1O	6.61% (inactive) and 1.2% (inactive)
COS(C)(=O)=O	1.76% (inactive) and -2.76% (inactive)
COCCCOc1ccnc(CS(=O)c2nc3ccccc3[nH]2)c1C (centres undefined)	-25.6% (inactive)
O=P(OC(CCl)CCl)(OC(CCl)CCl)OC(CCl)CCl	-54.2% (inactive) and -40.7% (inactive)
COc1ccc(Nc2ccccc2)c(C)c1	-0.657% (inactive)
CC1=C(C)S(=O)(=O)CCS1(=O)=O	10.9% (inactive)
C=C(C)C(=O)O[C@H]1C[C@@H]2CC[C@@]1(C)C2(C)C	-82.3% (inactive) and 8.09% (inactive)
CN(C)CCOCCN(C)C	-5.24% (inactive) and -0.172% (inactive)
CN(C)CCCN	5.71% (inactive) and 0.874% (inactive)
Nc1ccccc1[N+](=O)[O-]	9.45% (inactive) and 1.58% (inactive)
O=C(O)c1ccccc1C(c1ccc(O)cc1)c1ccc(O)cc1	4.92% (inactive) and 4.34% (inactive)
CC[C@H](C)C(=O)O[C@H]1C[C@@H](C)C=C2C=C[C@H](C)[C@H](CC[C@@H]3C[C@@H](O)CC(=O)O3)[C@H]21	-46.9% (active) and 27.5% (active)
O=C(O)CCCC[C@@H]1SC[C@@H]2NC(=O)N[C@@H]21	9.85% (inactive)
CCCCC(CC)COC(=O)CS (centres undefined)	-0.266% (inactive) and -15.8% (inactive)
CSCCC=O	9.1% (inactive) and 4.08% (inactive)
c1ccc2c(c1)ccc1ccccc12	-34.9% (inactive) and -32.3% (inactive)
Cc1cccnc1	2.78% (inactive) and 3.63% (inactive)

Experiment: qHTS RealTime-Glo MT Cell Viability Assay in HepG2 cells - 24 hour (AID 1224867; active = well fitted cell-killing curve with a large enough effect in the repeat runs; also: nearly all actives have a fitted effect of over 50% in size)
Settings: RealTime-Glo luminescence; series mostly up to 76.8 µM; activity change, negative = cytotoxicity: at the top concentration
Summary of the method: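 HepG2 suspension premixed with RealTime-Glo reagents is plated at 600 cells per well and left 5 h at 37 C/5% CO2. Compounds in DMSO then go in, and bioluminescence reflecting viable cell number is recorded over 40 h.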

SMILES	outcome	activity change, negative = cytotoxicity
CCCCC(CC)COC(=O)C(C#N)=C(c1ccccc1)c1ccccc1 (centres undefined)	inactive	
CC(C)CC(=O)CC(C)C	inactive	
Nc1cc([N+](=O)[O-])ccc1O	inactive	
Cc1cccc(O)c1	inactive	
CCCCCCCCCCCCCCCO	inactive	
C[C@H]1C[C@@H]2[C@H]([C@@H](O)C[C@@]3(C)[C@H]2CC[C@]3(O)C(=O)CO)[C@@]2(C)C=CC(=O)C=C12	inactive	
N[C@@H](Cc1cc(I)c(Oc2cc(I)c(O)c(I)c2)c(I)c1)C(=O)O	inactive	
O=C(Oc1ccccc1)c1ccccc1	inactive	
ON=C1CCCCC1	inactive	
Fc1ccc(Br)cc1	inactive	
CCCCCC1=CCCC1=O	inactive	
OCC(CO)(CBr)CBr	inactive	
CC(=O)CC(=O)Nc1ccccc1C	inactive	
COS(C)(=O)=O	inactive	
O=P(OC(CCl)CCl)(OC(CCl)CCl)OC(CCl)CCl	inactive	
COc1ccc(Nc2ccccc2)c(C)c1	inactive	
CC1=C(C)S(=O)(=O)CCS1(=O)=O	inactive	
C=C(C)C(=O)O[C@H]1C[C@@H]2CC[C@@]1(C)C2(C)C	inactive	
CN(C)CCOCCN(C)C	inactive	
CN(C)CCCN	inactive	
Nc1ccccc1[N+](=O)[O-]	inactive	
O=C(O)c1ccccc1C(c1ccc(O)cc1)c1ccc(O)cc1	inactive	
CC[C@H](C)C(=O)O[C@H]1C[C@@H](C)C=C2C=C[C@H](C)[C@H](CC[C@@H]3C[C@@H](O)CC(=O)O3)[C@H]21		-11.3% (inactive)
O=C(O)CCCC[C@@H]1SC[C@@H]2NC(=O)N[C@@H]21	inactive	
CCCCC(CC)COC(=O)CS (centres undefined)	inactive	
CSCCC=O	inactive	
c1ccc2c(c1)ccc1ccccc12	inactive	
Cc1cccnc1	inactive	
